Here are results for 31 compounds from PubChem BioAssay AID1004 (SRMLSC, 2008).

Molecules are shown by their SMILES. Values without a mark were called inactive. The source made the active and inactive calls.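 How the source made its calls: active means viability at 10 µM of 29.74% or lower, 3 SD below the compound median; inactive means the rest.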

The nature of the assay: viability of HCT116 lacking mutant beta-catenin – cell-based, DP diverse set, validation, pilot screen (AID 1004). As to conditions: HCT116 (mutant beta-catenin deleted) viability, CellTiter-Glo, 60 h; at 10 µM; hits give low values.
The term viability denotes a read-out of living cells in per cent, often relative to untreated cells. For `Cc1cc(CC(=O)O)n(C)c1C(=O)c1ccc(Cl)cc1`, the viability is 98.7%.

As to `C[C@@]12C=Cc3occc3C1CC[C@@]13C[C@@H](CCC12)[C@@](O)(CO)C3` (stereo partly specified), the viability is 94.3%.

In the case of `CC1(C)CCC[C@@](C)([C@H]2CC[C@]3(C)[C@@H]2[C@H](O)C[C@@H]2[C@@]4(C)CC[C@H](O)C(C)(C)[C@@H]4[C@@H](O)C[C@]23C)O1`, the viability was 97.9%.

As to `O=C(c1ccc(OCCN2CCCCC2)cc1)c1c(-c2ccc(O)cc2)sc2cc(O)ccc12`, the viability was 86.1%.

On to `CC[C@@]1([C@@H]2O[C@@H]([C@H]3O[C@@](O)(CO)[C@H](C)C[C@@H]3C)C[C@@H]2C)CC[C@H]([C@]2(C)CC[C@]3(C[C@H](O)[C@@H](C)[C@@H]([C@@H](C)[C@@H](OC)C(C)C(=O)O)O3)O2)O1` (stereo partly specified), for which the viability is 93%.

In the case of `C/C(=C\CNc1ncnc2c1ncn2[C@@H]1O[C@H](CO)[C@@H](O)[C@H]1O)CO`, the viability was 102%.

For the compound `Cc1ccc(Cl)c(Nc2ccccc2C(=O)O)c1Cl`, the viability is 98.9%.

`CN1CCN(C2Cc3ccccc3Sc3ccc(S)cc32)CC1` (stereo unspecified): the viability is 79.5%.

Turning to `CCC(C)CCCCC(=O)N[C@@H](CCN)C(=O)N[C@H](C(=O)N[C@@H](CCN)C(=O)N[C@H]1CCNC(=O)C([C@@H](C)O)NC(=O)[C@@H](CCN)NC(=O)[C@H](CCN)NC(=O)[C@H](CC(C)C)NC(=O)[C@@H](CC(C)C)NC(=O)[C@H](CCN)NC1=O)[C@@H](C)O` (stereo partly specified), the viability was 94.3%.

Take `CC1(C)OC2CC(=O)OCC23C1CC(=O)C1(C)C3CC[C@@]2(C)[C@H](c3ccoc3)OC(=O)C3OC312` (stereo partly specified): the viability is 93%.

As for `C=CC1(C)CC(=O)C2(O)C(C)(O1)C(OC(C)=O)C(O)C1C(C)(C)CCC(O)C12C` (stereo unspecified), the viability is 86%.

`O=c1c(-c2ccc(O)cc2)coc2cc(O)cc(O)c12`: the viability was 96.7%.

`NC(=O)c1cccc(N)c1`: the viability was 108%.

Turning to `CCOC(=O)C(C)(C)Oc1ccc(Cl)cc1`, the viability was 98.7%.

With `NC(=NCc1ccccc1)NC(=O)c1nc(Cl)c(N)nc1N`, the viability was 88.8%.

Regarding `Clc1ccc2ncnc(NCc3ccc4c(c3)OCO4)c2c1`, the viability is 95.8%.

As to `C=C(C)C1CC=C(C)C(O)C1` (stereo unspecified), the viability was 94.9%.

Consider `Cc1ccc2c(c1)C(=O)C1(O)CCN(c3ccccc3)C1=N2` (stereo unspecified), for which the viability is 91%.

As for `CCC(C)C(O)C(C)C(=O)C(C)/C=C(\C)CC(C)C1OC(=O)C1CC` (stereo unspecified), the viability is 107%.

For the compound `O=c1c(O)c(-c2ccc(O)c(O)c2)oc2cc(O)cc(O)c12`, the viability was 93%.

`NS(=O)(=O)c1cc(C(=O)O)c(NCc2ccco2)cc1Cl`: the viability is 96.3%.

As to `COC(=O)c1cc2c(s1)-c1ccccc1OC2`, the viability is 98%.

With `O=C(O)c1cc(=O)c2c(OCC(O)COc3cccc4oc(C(=O)O)cc(=O)c34)cccc2o1`, the viability was 100%.

Regarding `COc1ccc(C2CNC(=O)C2)cc1OC1CCCC1` (stereo unspecified), the viability is 99.4%.

Consider `CC(C)=CCC/C(C)=C/COc1ccc2ccc(=O)oc2c1`, for which the viability was 96.8%.

For `COc1ccc(CCN(C)CCCN2CCc3cc(OC)c(OC)cc3CC2=O)cc1OC`, the viability was 102%.

As to `COc1cc(Cc2cnc(N)nc2N)cc(OC)c1OC`, the viability was 94.7%.

For `Nc1c2c(nc3ccccc13)CCCC2`, the viability was 99.8%.

On to `Cc1c2oc3c(C)ccc(C(=O)N[C@@H]4C(=O)N[C@H](C(C)C)C(=O)N5CCC[C@H]5C(=O)N(C)CC(=O)N(C)[C@@H](C(C)C)C(=O)O[C@@H]4C)c3nc-2c(C(=O)N[C@@H]2C(=O)N[C@H](C(C)C)C(=O)N3CCC[C@H]3C(=O)N(C)CC(=O)N(C)[C@@H](C(C)C)C(=O)O[C@@H]2C)c(N)c1=O`, for which the viability is 26% (active).

As to `O=c1c2ccccc2nc2n1CCc1c-2[nH]c2ccccc12`, the viability is 90.5%.

Consider `C[C@]12CC[C@@H]3c4ccc(O)cc4CC[C@H]3[C@@H]1CC[C@H]2O`, for which the viability is 91.1%.
